Laboratory results: PubChem BioAssay AID1159580 (chemical genetic matrix, 2015)
In all, about 5,500 compounds went through this assay and about 2,000 (36%) were called active. Inconclusive results (about 18%) are left out. Rule as the data show it: active = normalized growth mostly below about 0.91 (no sharp cut-off); inconclusive = no clear call, values can overlap the other calls; inactive = mostly above about 0.92. The list shows a part of the results.

Experiment: chemical genetic growth profiling, strain panel (AID 1159580);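 also: tested at 20 µM; growth read once vehicle control cultures reached saturation at 30 °C; 1 = growth at the plate median or of vehicle wells; lower values mean less growth of the strain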
Conditions: growth OD

Measured: normalized growth

CC(=O)O[C@H]1CC[C@]2(C)C3CC[C@@]4(C)C(CC5O[C@@]6(CCC(C)CO6)[C@@H](C)C54)C3CC[C@H]2C1 (stereo partly drawn)
inactive: S. cerevisiae deletion strains, locus YAL013W, strain DEP1, stronger effect = lower value 0.995 | S. cerevisiae deletion strains, locus YBR021W, strain FUR4, stronger effect = lower value 1 | S. cerevisiae deletion strains, locus YBR229C, strain ROT2, stronger effect = lower value 0.986 | S. cerevisiae deletion strains, locus YCL029C, strain bik1, stronger effect = lower value 0.98 | S. cerevisiae deletion strains, locus YDL035C, strain GPR1, stronger effect = lower value 1.02 | S. cerevisiae deletion strains, locus YDL074C, strain BRE1, stronger effect = lower value 1.01 | S. cerevisiae deletion strains, locus YDL101C, strain DUN1, stronger effect = lower value 0.98 | S. cerevisiae deletion strains, locus YDL134C, strain PPH21, stronger effect = lower value 0.988 | S. cerevisiae deletion strains, locus YDL185W, strain tfp1, stronger effect = lower value 0.972 | S. cerevisiae deletion strains, locus YDL192W, strain arf1, stronger effect = lower value 0.987 | S. cerevisiae deletion strains, locus YDR101C, strain arx1, stronger effect = lower value 0.983 | S. cerevisiae deletion strains, locus YDR150W, strain NUM1, stronger effect = lower value 1 | S. cerevisiae deletion strains, locus YDR162C, strain NBP2, stronger effect = lower value 1.02 | S. cerevisiae deletion strains, locus YDR318W, strain mcm21, stronger effect = lower value 0.975 | S. cerevisiae deletion strains, locus YDR388W, stronger effect = lower value 0.973 | S. cerevisiae deletion strains, locus YDR502C, strain sam2, stronger effect = lower value 0.974 | S. cerevisiae deletion strains, locus YEL061C, strain CIN8, stronger effect = lower value 0.997 | S. cerevisiae deletion strains, locus YER110C, stronger effect = lower value 0.976 | S. cerevisiae deletion strains, locus YER155C, strain BEM2, stronger effect = lower value 0.984 | S. cerevisiae deletion strains, locus YER167W, strain BCK2, stronger effect = lower value 0.995 | S. cerevisiae deletion strains, locus YGL078C, strain dbp3, stronger effect = lower value 0.971 | S. cerevisiae deletion strains, locus YGL086W, strain mad1, stronger effect = lower value 0.988 | S. cerevisiae deletion strains, locus YGL248W, strain PDE1, stronger effect = lower value 0.984 | S. cerevisiae deletion strains, locus YGR135W, strain pre9, stronger effect = lower value 0.948 | S. cerevisiae deletion strains, locus YGR252W, strain gcn5, stronger effect = lower value 0.92 | S. cerevisiae deletion strains, locus YHR030C, strain SLT2, stronger effect = lower value 0.978 | S. cerevisiae deletion strains, locus YHR079C, strain IRE1 (second series), stronger effect = lower value 0.977 | S. cerevisiae deletion strains, locus YHR094C, strain hxt1, stronger effect = lower value 0.969 | S. cerevisiae deletion strains, locus YHR129C, strain ARP1, stronger effect = lower value 0.991 | S. cerevisiae deletion strains, locus YHR200W, strain rpn10, stronger effect = lower value 0.973 | S. cerevisiae deletion strains, locus YIL066C, strain RNR3, stronger effect = lower value 0.993 | S. cerevisiae deletion strains, locus YIL073C, strain SPO22, stronger effect = lower value 0.985 | S. cerevisiae deletion strains, locus YIL125W, strain kgd1, stronger effect = lower value 0.982 | S. cerevisiae deletion strains, locus YIR030C, strain dcg1, stronger effect = lower value 0.975 | S. cerevisiae deletion strains, locus YJL095W, strain BCK1, stronger effect = lower value 0.977 | S. cerevisiae deletion strains, locus YJL134W, strain LCB3, stronger effect = lower value 0.987 | S. cerevisiae deletion strains, locus YJL168C, strain set2, stronger effect = lower value 0.979 | S. cerevisiae deletion strains, locus YJL187C, strain SWE1 (second series), stronger effect = lower value 0.977 | S. cerevisiae deletion strains, locus YJR043C, strain POL32, stronger effect = lower value 1.02 | S. cerevisiae deletion strains, locus YJR075W, strain HOC1, stronger effect = lower value 0.983 | S. cerevisiae deletion strains, locus YKL009W, strain mrt4, stronger effect = lower value 1.04 | S. cerevisiae deletion strains, locus YKL068W, stronger effect = lower value 0.979 | S. cerevisiae deletion strains, locus YKL085W, strain MDH1 (second series), stronger effect = lower value 1.01 | S. cerevisiae deletion strains, locus YKL085W, strain MDH1, stronger effect = lower value 1.01 | S. cerevisiae deletion strains, locus YKL190W, strain CNB1, stronger effect = lower value 0.999 | S. cerevisiae deletion strains, locus YKR001C, strain vps1, stronger effect = lower value 0.971 | S. cerevisiae deletion strains, locus YLR039C, strain RIC1, stronger effect = lower value 1.07 | S. cerevisiae deletion strains, locus YLR058C, strain SHM2, stronger effect = lower value 0.989 | S. cerevisiae deletion strains, locus YLR102C, strain apc9, stronger effect = lower value 0.979 | S. cerevisiae deletion strains, locus YLR268W, strain sec22, stronger effect = lower value 0.987 | S. cerevisiae deletion strains, locus YLR330W, strain CHS5, stronger effect = lower value 0.986 | S. cerevisiae deletion strains, locus YLR371W, strain rom2, stronger effect = lower value 0.991 | S. cerevisiae deletion strains, locus YLR418C, strain cdc73, stronger effect = lower value 0.976 | S. cerevisiae deletion strains, locus YML016C, strain PPZ1, stronger effect = lower value 0.989 | S. cerevisiae deletion strains, locus YML032C, strain rad52, stronger effect = lower value 0.977 | S. cerevisiae deletion strains, locus YML124C, strain tub3, stronger effect = lower value 0.994 | S. cerevisiae deletion strains, locus YMR078C, strain ctf18, stronger effect = lower value 0.969 | S. cerevisiae deletion strains, locus YMR223W, strain ubp8, stronger effect = lower value 0.969 | S. cerevisiae deletion strains, locus YMR263W, strain SAP30, stronger effect = lower value 0.991 | S. cerevisiae deletion strains, locus YMR307W, strain GAS1, stronger effect = lower value 1.09 | S. cerevisiae deletion strains, locus YNL067W, strain RPL9B, stronger effect = lower value 0.983 | S. cerevisiae deletion strains, locus YNL153C, strain GIM3, stronger effect = lower value 0.977 | S. cerevisiae deletion strains, locus YNL233W, strain BNI4, stronger effect = lower value 1.01 | S. cerevisiae deletion strains, locus YNL250W, strain rad50, stronger effect = lower value 0.965 | S. cerevisiae deletion strains, locus YNL271C, strain bni1, stronger effect = lower value 0.982 | S. cerevisiae deletion strains, locus YNL298W, strain CLA4, stronger effect = lower value 0.971 | S. cerevisiae deletion strains, locus YNL307C, strain MCK1, stronger effect = lower value 0.982 | S. cerevisiae deletion strains, locus YNR052C, strain pop2, stronger effect = lower value 0.953 | S. cerevisiae deletion strains, locus YOL006C, strain TOP1, stronger effect = lower value 1.06 | S. cerevisiae deletion strains, locus YOL012C, strain htz1 1.12 | S. cerevisiae deletion strains, locus YOL147C, strain pex11, stronger effect = lower value 0.98 | S. cerevisiae deletion strains, locus YOR061W, strain CKA2, stronger effect = lower value 1 | S. cerevisiae deletion strains, locus YOR069W, strain VPS5, stronger effect = lower value 0.98 | S. cerevisiae deletion strains, locus YOR136W, strain idh2, stronger effect = lower value 0.968 | S. cerevisiae deletion strains, locus YOR144C, strain elg1, stronger effect = lower value 0.972 | S. cerevisiae deletion strains, locus YOR184W, strain ser1, stronger effect = lower value 1.02 | S. cerevisiae deletion strains, locus YOR316C, strain cot1, stronger effect = lower value 0.977 | S. cerevisiae deletion strains, locus YPR119W, strain clb2, stronger effect = lower value 0.968 | S. cerevisiae deletion strains, locus YPR141C, strain kar3, stronger effect = lower value 0.974 | S. cerevisiae deletion strains, locus YPR163C, strain tif3, stronger effect = lower value 0.977 | S. cerevisiae deletion strains, locus YPR167C, strain met16, stronger effect = lower value 0.979 | S. cerevisiae deletion strains, strain wtn01, stronger effect = lower value 1 | S. cerevisiae strains, strain wild type, stronger effect = lower value 1.02
